In the library only some 6.9% were active in any assay of this set; here they are far more common.
MCF10A rereplic: inducers of DNA re-replication in MCF 10A breast cells; 350,000 tested, 2.9% active; Potency, µM (top dose mostly 46.1 µM), for inactives: at the top dose activity, positive = re-replication, most hits filed as activators; MCF 10A DNA re-replication, Hoechst nuclear intensity, 48 h; also: potency is read from the fitted curve at half-maximal effect; % of control where 0% means no effect; nearly all actives have a fitted effect of over 50% in size
SW480 rereplic: DNA re-replication induction in SW480 cells; SW480 DNA re-replication, Hoechst DNA content imaging, 48 h; Potency, µM (doses to about 46.1 µM), without a hit: top-dose re-replication activation, usual class: activators; 340,000 tested, 1.8% active; AID 624297; also: potency is read from the fitted curve at half-maximal effect; % of control where 0% means no effect; nearly all actives have a fitted effect of over 55% in size
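First, 250 cells per well were seeded. Next, compound or vehicle (23 nL) was pinned in, plates sat 48 hr at 37 C. Finally Hoechst was added for 40 min before fluorescence scanning.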
Giardia kill: kills Giardia lamblia. activity change, % at 7.66 µM, hits read low. 340,000 tested, 0.15% active. Giardia lamblia trophozoite viability. AID 540267; in the data active = activity change below about -80%; inconclusive = between about -30% and that limit;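 also: parasites exposed to compound for two days anaerobically before the ATP read; % is scaled to controls: 0 for no effect and ±100 for the full control effect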
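Each well holds 100 Giardia trophozoites and compound. After two days (48 hrs) at 37 deg C in anaerobic conditions, ATP is quantified by luminescence.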
ASM inhibitor: inhibitors of human secretory acid sphingomyelinase. P17405. placental ASM, HMU-PC fluorogenic substrate, 60 min. Potency, µM (highest dose often 57.5 µM), inactives show at the highest dose activity change, negative = inhibition, hits mostly inhibitors. 340,000 tested, 0.006% active. AID 504937; also: potency is read from the fitted curve at half-maximal effect
Target sequence (P17405 47-631 limits assumed): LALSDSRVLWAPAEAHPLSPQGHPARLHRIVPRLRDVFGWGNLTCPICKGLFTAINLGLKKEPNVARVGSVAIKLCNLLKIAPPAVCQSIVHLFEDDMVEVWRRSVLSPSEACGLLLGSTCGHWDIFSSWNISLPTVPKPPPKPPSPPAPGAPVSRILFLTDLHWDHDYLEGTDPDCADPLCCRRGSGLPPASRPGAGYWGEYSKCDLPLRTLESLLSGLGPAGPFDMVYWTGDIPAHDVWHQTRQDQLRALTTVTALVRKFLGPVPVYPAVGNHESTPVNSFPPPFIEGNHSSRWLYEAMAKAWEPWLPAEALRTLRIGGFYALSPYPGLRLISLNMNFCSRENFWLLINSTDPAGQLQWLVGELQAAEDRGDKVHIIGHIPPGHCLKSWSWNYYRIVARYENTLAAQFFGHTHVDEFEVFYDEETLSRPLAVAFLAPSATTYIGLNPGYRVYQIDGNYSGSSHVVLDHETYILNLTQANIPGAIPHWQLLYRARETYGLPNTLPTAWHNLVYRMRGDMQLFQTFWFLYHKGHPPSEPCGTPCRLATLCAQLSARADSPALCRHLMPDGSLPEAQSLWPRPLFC
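Fluorescence read-out (Ex 386 nm, Em 447 nm) after stopping the reaction at pH 10. Enzyme: ASM from human placenta; substrate HMU-PC0, 9 uM final; 60 min, 37 °C. Compound preincubation 10 min, ambient temperature.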
KB-3-1 cytotox: kills parental KB-3-1 adenocarcinoma cells. KB-3-1 viability, CellTiter-Glo ATP luminescence, 72 h. 400,000 tested, 1.4% active. Potency, µM (titrated, usually from 46.1 µM), hits mostly cytotoxic; also: potency is read from the fitted curve at half-maximal effect; % is scaled to controls: 0 for no effect and ±100 for the full control effect; nearly all actives have a fitted effect of over 60% in size
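Parental KB-3-1 viability, qHTS format: 72 h compound exposure, 37 °C; CellTiter-Glo; media-only wells and DMSO plates as controls; concentration-effect fits on corrected data.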
KB-V1 cytotox: kills drug-selected multidrug resistant KB-V1 cells; 400,000 tested, 3.4% active; AID 1347076; Potency, µM (titrated, usually from 46.1 µM), usual class: cytotoxic; KB-V1 MDR cells viability, CellTiter-Glo, 72 h; also: potency is read from the fitted curve at half-maximal effect; % is scaled to controls: 0 for no effect and ±100 for the full control effect; nearly all actives have a fitted effect of over 60% in size
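KB-V1 cells (P-gp-expressing MDR subline of KB-3-1) in phenol-red-free DMEM with 10% FBS were exposed to library compounds over a concentration series for 72 h at 37 degrees C. Viability read by CellTiter-Glo luminescence; concentration-effect curves fitted after normalization.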
An asterisk follows results filed as active. Unless noted, calls follow the shape of the dose curve; as a rule, active = well fitted curve in the direction sought with a large enough effect; inconclusive = small, poorly fitted or top-dose-only effect, or another doubt; inactive = no such curve, though single readings can be large; an effect the other way counts as inactive or inconclusive.

O=C(Nc1cccc(-c2nc3cc(Cl)ccc3o2)c1)c1ccc(F)cc1 was read as KB-3-1 cytotox inactive and KB-V1 cytotox inactive.
Screening Clc1ccc(-c2nnnn2-c2ccc(Cl)cc2)cc1 returned MCF10A rereplic 8%, SW480 rereplic -11%, Giardia kill -15, ASM inhibitor -2%, KB-3-1 cytotox inconclusive and KB-V1 cytotox inactive.
`O=C1NC(c2ccc3ccccc3c2)Nc2ccccc21` (configuration not stated) gave KB-3-1 cytotox inconclusive and KB-V1 cytotox 16µM*.
For COc1ccc(-c2oc3cc(O)c(OC)c(O)c3c(=O)c2OC)cc1 the results were MCF10A rereplic 5.2µM*, SW480 rereplic inconclusive, Giardia kill 6, ASM inhibitor -5%, KB-3-1 cytotox inconclusive and KB-V1 cytotox inconclusive.
Screening O=C(NCCCO)C(=O)Nc1cc2c3c(c1)CCC(=O)N3CCC2 returned MCF10A rereplic inconclusive, SW480 rereplic -5%, Giardia kill 1, ASM inhibitor -1%, KB-3-1 cytotox inactive and KB-V1 cytotox inconclusive.
`C=CCn1c(SCC(=O)Nc2cc(C)c(Cl)cc2OC)nnc1-c1ccco1` gave MCF10A rereplic 18%, SW480 rereplic -12%, Giardia kill 4, ASM inhibitor -2%, KB-3-1 cytotox inactive and KB-V1 cytotox 2.3µM*.
Screening COC(=O)c1ccccc1COc1cccn2c(N(C)CC3CC3)c(C)nc12 returned KB-3-1 cytotox inconclusive and KB-V1 cytotox 15µM*.
`CCOc1ccc(NC(=O)Cn2nnc(C(=O)Nc3ccc(OCC)cc3)c2N)cc1` gave KB-3-1 cytotox inactive and KB-V1 cytotox inactive.
`Cc1c(C(=O)N2CCN(c3ccc(F)cc3)CC2)sc2nc(-c3ccccc3)cn12` gave MCF10A rereplic 19%, SW480 rereplic -6%, Giardia kill 0, ASM inhibitor inconclusive, KB-3-1 cytotox inactive and KB-V1 cytotox inactive.
`N#CC1=C(N)OC2=C(CCc3ccccc32)C1c1ccccc1` (configuration not stated) gave MCF10A rereplic inconclusive, SW480 rereplic 0.73µM*, Giardia kill -9, ASM inhibitor 31%, KB-3-1 cytotox 0.58µM* and KB-V1 cytotox 1.5µM*.
Screening N#CCc1nc2ccc(S(=O)(=O)N3CCOCC3)cc2s1 returned MCF10A rereplic 13µM*, SW480 rereplic 150%, Giardia kill -9, ASM inhibitor 44%, KB-3-1 cytotox inactive and KB-V1 cytotox inactive.
`O=C(Nc1nc(-c2cccs2)cs1)C1CC(=O)N(c2ccc3c(c2)OCCO3)C1` (configuration not stated) gave Giardia kill -27, KB-3-1 cytotox inactive and KB-V1 cytotox inactive.
`Cc1cccc(CNC(=O)CN2C(=O)C3CCCCN3c3ccc(C(=O)N4CCCC4)cc32)c1` (configuration not stated) gave KB-3-1 cytotox inactive and KB-V1 cytotox inactive.
`Cn1c(=O)c2c(nc(CN3CCN(c4ccccc4)CC3)n2Cc2ccccc2Cl)n(C)c1=O` gave MCF10A rereplic inconclusive, SW480 rereplic inconclusive, Giardia kill 3, ASM inhibitor -8%, KB-3-1 cytotox inconclusive and KB-V1 cytotox 8.2µM*.
For Cc1c(C(=O)OCC2CCCO2)[nH]c2c1C(=O)CC(c1ccc(N(C)C)cc1)C2 (configuration not stated) the results were MCF10A rereplic 15%, SW480 rereplic 23%, Giardia kill 7, ASM inhibitor -9%, KB-3-1 cytotox inconclusive and KB-V1 cytotox 21µM*.
For CCCCCCCCCCS(=O)(=O)N/N=C/c1ccccc1OC the results were MCF10A rereplic 18µM*, SW480 rereplic -2%, Giardia kill -2, ASM inhibitor inconclusive, KB-3-1 cytotox inactive and KB-V1 cytotox inactive.
For Cc1sc2ncnc(SCc3ccco3)c2c1C the results were MCF10A rereplic 15µM*, SW480 rereplic -3%, Giardia kill -6, ASM inhibitor -10%, KB-3-1 cytotox inactive and KB-V1 cytotox inactive.
Screening O=C(c1ccc2c(c1)OCCO2)N1CCCCC1 returned MCF10A rereplic -4%, SW480 rereplic -3%, Giardia kill 1, ASM inhibitor 3%, KB-3-1 cytotox inactive and KB-V1 cytotox inconclusive.

Bioassay records from PubChem BioAssay.
